According to PubChem BioAssay AID1159580 (chemical genetic matrix, 2015):
About 2,000 (36%) of roughly 5,500 compounds were called active. Inconclusive results (about 18%) are left out. No stated cut-off is given here; in the data, active means normalized growth mostly below about 0.91 (no sharp cut-off); inconclusive means no clear call, values can overlap the other calls; inactive means mostly above about 0.92. The list shows a part of the results.

Test: chemical genetic growth profiling, strain panel (AID 1159580);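 further: tested at 20 µM; growth read once vehicle control cultures reached saturation at 30 °C; 1 = growth at the plate median or of vehicle wells; lower values mean less growth of the strain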
Settings: growth OD

Measured: normalized growth

CCC1(c2ccccc2)C(=O)NCNC1=O
inactive: S. cerevisiae deletion strains, locus YJR075W, strain HOC1, hits give low values 1.01 | S. cerevisiae deletion strains, locus YKL009W, strain mrt4, hits give low values 0.998 | S. cerevisiae deletion strains, locus YKL068W, hits give low values 0.997 | S. cerevisiae deletion strains, locus YKL085W, strain MDH1 (second series), hits give low values 0.996 | S. cerevisiae deletion strains, locus YKL085W, strain MDH1, hits give low values 0.996 | S. cerevisiae deletion strains, locus YKL160W, strain elf1, hits give low values 1.02 | S. cerevisiae deletion strains, locus YKL190W, strain CNB1, hits give low values 1.01 | S. cerevisiae deletion strains, locus YKR001C, strain vps1, hits give low values 0.995 | S. cerevisiae deletion strains, locus YKR026C, strain gcn3, hits give low values 0.978 | S. cerevisiae deletion strains, locus YKR091W, strain srl3, hits give low values 0.999 | S. cerevisiae deletion strains, locus YLL001W, strain dnm1, hits give low values 1.02 | S. cerevisiae deletion strains, locus YLL026W, hits give low values 1 | S. cerevisiae deletion strains, locus YLL041C, strain sdh2, hits give low values 1.01 | S. cerevisiae deletion strains, locus YLR027C, strain aat2, hits give low values 1.01 | S. cerevisiae deletion strains, locus YLR039C, strain RIC1, hits give low values 0.971 | S. cerevisiae deletion strains, locus YLR058C, strain SHM2, hits give low values 1.01 | S. cerevisiae deletion strains, locus YLR102C, strain apc9, hits give low values 0.996 | S. cerevisiae deletion strains, locus YLR113W, strain HOG1, hits give low values 0.993 | S. cerevisiae deletion strains, locus YLR221C, strain rsa3, hits give low values 1.01 | S. cerevisiae deletion strains, locus YLR258W, strain gsy2, hits give low values 1.01 | S. cerevisiae deletion strains, locus YLR262C, strain YPT6 (second series), hits give low values 1.03 | S. cerevisiae deletion strains, locus YLR262C, strain YPT6, hits give low values 0.995 | S. cerevisiae deletion strains, locus YLR268W, strain sec22, hits give low values 0.981 | S. cerevisiae deletion strains, locus YLR320W, strain mms22, hits give low values 1.02 | S. cerevisiae deletion strains, locus YLR330W, strain CHS5, hits give low values 1.01 | S. cerevisiae deletion strains, locus YLR342W, strain FKS1 (second series), hits give low values 1.01 | S. cerevisiae deletion strains, locus YLR342W, strain FKS1, hits give low values 1.03 | S. cerevisiae deletion strains, locus YLR357W, strain rsc2, hits give low values 1.02 | S. cerevisiae deletion strains, locus YLR370C, strain arc18, hits give low values 1.01 | S. cerevisiae deletion strains, locus YLR371W, strain rom2, hits give low values 1 | S. cerevisiae deletion strains, locus YLR384C, strain iki3, hits give low values 1.01 | S. cerevisiae deletion strains, locus YLR418C, strain cdc73, hits give low values 0.992 | S. cerevisiae deletion strains, locus YML016C, strain PPZ1, hits give low values 1 | S. cerevisiae deletion strains, locus YML032C, strain rad52, hits give low values 0.992 | S. cerevisiae deletion strains, locus YML120C, strain ndi1, hits give low values 1.01 | S. cerevisiae deletion strains, locus YML124C, strain tub3, hits give low values 0.995 | S. cerevisiae deletion strains, locus YMR058W, strain fet3, hits give low values 0.995 | S. cerevisiae deletion strains, locus YMR078C, strain ctf18, hits give low values 1 | S. cerevisiae deletion strains, locus YMR125W, strain sto1, hits give low values 0.979 | S. cerevisiae deletion strains, locus YMR129W, hits give low values 0.99 | S. cerevisiae deletion strains, locus YMR205C, strain PFK2, hits give low values 1.02 | S. cerevisiae deletion strains, locus YMR223W, strain ubp8, hits give low values 0.995 | S. cerevisiae deletion strains, locus YMR231W, strain pep5, hits give low values 1.01 | S. cerevisiae deletion strains, locus YMR263W, strain SAP30, hits give low values 0.982 | S. cerevisiae deletion strains, locus YMR307W, strain GAS1, hits give low values 0.998 | S. cerevisiae deletion strains, locus YNL067W, strain RPL9B, hits give low values 1.01 | S. cerevisiae deletion strains, locus YNL071W, strain lat1, hits give low values 1 | S. cerevisiae deletion strains, locus YNL128W, strain TEP1, hits give low values 1.02 | S. cerevisiae deletion strains, locus YNL153C, strain GIM3, hits give low values 1.13 | S. cerevisiae deletion strains, locus YNL175C, strain NOP13, hits give low values 0.997 | S. cerevisiae deletion strains, locus YNL183C, strain NPR1, hits give low values 0.975 | S. cerevisiae deletion strains, locus YNL197C, strain WHI3, hits give low values 0.976 | S. cerevisiae deletion strains, locus YNL209W, strain ssb2, hits give low values 1.01 | S. cerevisiae deletion strains, locus YNL224C, strain SQS1, hits give low values 1 | S. cerevisiae deletion strains, locus YNL233W, strain BNI4, hits give low values 1 | S. cerevisiae deletion strains, locus YNL248C, strain rpa49, hits give low values 1.01 | S. cerevisiae deletion strains, locus YNL250W, strain rad50, hits give low values 0.998 | S. cerevisiae deletion strains, locus YNL271C, strain bni1, hits give low values 0.993 | S. cerevisiae deletion strains, locus YNL298W, strain CLA4, hits give low values 1.01 | S. cerevisiae deletion strains, locus YNL307C, strain MCK1, hits give low values 0.995 | S. cerevisiae deletion strains, locus YNL322C, strain KRE1 (second series), hits give low values 1.01 | S. cerevisiae deletion strains, locus YNL322C, strain KRE1, hits give low values 1 | S. cerevisiae deletion strains, locus YNR049C, strain mso1, hits give low values 1 | S. cerevisiae deletion strains, locus YNR052C, strain pop2, hits give low values 0.998 | S. cerevisiae deletion strains, locus YOL006C, strain TOP1, hits give low values 0.989 | S. cerevisiae deletion strains, locus YOL012C, strain htz1 0.947 | S. cerevisiae deletion strains, locus YOL147C, strain pex11, hits give low values 0.988 | S. cerevisiae deletion strains, locus YOR001W, strain rrp6, hits give low values 0.981 | S. cerevisiae deletion strains, locus YOR061W, strain CKA2, hits give low values 1 | S. cerevisiae deletion strains, locus YOR069W, strain VPS5, hits give low values 1.01 | S. cerevisiae deletion strains, locus YOR070C, strain gyp1, hits give low values 1.01 | S. cerevisiae deletion strains, locus YOR080W, strain dia2, hits give low values 1.01 | S. cerevisiae deletion strains, locus YOR083W, strain WHI5 (second series), hits give low values 1 | S. cerevisiae deletion strains, locus YOR083W, strain WHI5, hits give low values 1.02 | S. cerevisiae deletion strains, locus YOR106W, strain vam3, hits give low values 1.01 | S. cerevisiae deletion strains, locus YOR136W, strain idh2, hits give low values 1 | S. cerevisiae deletion strains, locus YOR144C, strain elg1, hits give low values 0.992 | S. cerevisiae deletion strains, locus YOR184W, strain ser1, hits give low values 1.01 | S. cerevisiae deletion strains, locus YOR231W, strain MKK1, hits give low values 1 | S. cerevisiae deletion strains, locus YOR265W, strain rbl2, hits give low values 1 | S. cerevisiae deletion strains, locus YOR270C, strain vph1, hits give low values 1.02 | S. cerevisiae deletion strains, locus YOR290C, strain snf2, hits give low values 1.01 | S. cerevisiae deletion strains, locus YOR316C, strain cot1, hits give low values 0.996 | S. cerevisiae deletion strains, locus YPL051W, strain arl3, hits give low values 1.01 | S. cerevisiae deletion strains, locus YPL055C, strain LGE1, hits give low values 1.01 | S. cerevisiae deletion strains, locus YPL078C, strain atp4, hits give low values 0.994 | S. cerevisiae deletion strains, locus YPL106C, strain sse1, hits give low values 1.01 | S. cerevisiae deletion strains, locus YPL240C, strain hsp82, hits give low values 0.992 | S. cerevisiae deletion strains, locus YPL241C, strain CIN2, hits give low values 1.01 | S. cerevisiae deletion strains, locus YPL256C, strain CLN2, hits give low values 1 | S. cerevisiae deletion strains, locus YPR119W, strain clb2, hits give low values 0.996 | S. cerevisiae deletion strains, locus YPR141C, strain kar3, hits give low values 0.989 | S. cerevisiae deletion strains, locus YPR163C, strain tif3, hits give low values 0.994 | S. cerevisiae deletion strains, locus YPR167C, strain met16, hits give low values 0.995 | S. cerevisiae deletion strains, strain wtn01, hits give low values 0.991 | S. cerevisiae strains, strain wild type, hits give low values 1.01
